Activity calls are given as the source filed them. Rule for the calls: active = hit-call score of the fitted dose curve at least 0.9, where 1 is the maximum; inactive = score below 0.9.
Tests used:
[1] = read-out: Macrophage colony-stimulating factor (MCSF), CSF1 (gene 1435); assay: BSK_hDFCGF_MCSF: BioMAP Diversity Plus: hDFCGF Assay for Macrophage colony-stimulating factor (MCSF) Biomarker Activity (AID 2283060); conditions: primary human foreskin fibroblasts; actives raise or lower the signal
Summary of the method: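 Human foreskin primary fibroblasts were treated with test chemical for 24 h, and M-CSF was then measured by ELISA. Data were fitted bidirectionally against DMSO as the negative control and activity baseline.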

[2] = BSK_hDFCGF_SRB: Viability Assessment in the BioMAP Diversity Plus: hDFCGF Assay (AID 2283061); conditions: primary human foreskin fibroblasts;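 note: cells exposed to compound for 24 h before the read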
Summary of the method: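 Human foreskin primary fibroblasts were treated with compound and assessed 24 h after dosing. Total protein was measured by sulforhodamine B staining (0.1% SRB after 10% TCA fixation, 560 nm read) as a cytotoxicity marker, with bidirectional fitting against DMSO baseline.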

[3] = read-out: TIMP metallopeptidase inhibitor 1 (TIMP1), TIMP1 (gene 7076); assay: BSK_hDFCGF_TIMP1: BioMAP Diversity Plus: hDFCGF Assay for TIMP metallopeptidase inhibitor 1 (TIMP1) Biomarker Activity (AID 2283062); conditions: primary human foreskin fibroblasts; actives raise or lower the signal
Summary of the method: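 Primary human foreskin fibroblasts in the hDFCGF system were dosed with compound for 24 h, then TIMP-1 was measured by ELISA. Activity was fitted bidirectionally relative to DMSO control; parallel SRB staining assessed cytotoxicity.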

[4] = read-out: Monokine induced gamma interferon (MIG), CXCL9 (gene 4283); assay: BSK_hDFCGF_MIG: BioMAP Diversity Plus: hDFCGF Assay for Monokine induced gamma interferon (MIG) Biomarker Activity (AID 2283063); conditions: primary human foreskin fibroblasts; actives raise or lower the signal
Summary of the method: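 ELISA read-out of MIG from primary human dermal fibroblasts 24 h post-dosing. Gain or loss of signal fitted bidirectionally, DMSO as baseline.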

[5] = read-out: Vascular cell adhesion molecule 1 (VCAM1), VCAM1 (gene 7412); assay: BSK_hDFCGF_VCAM1: BioMAP Diversity Plus: hDFCGF Assay for Vascular cell adhesion molecule 1 (VCAM1) Biomarker Activity (AID 2283065); conditions: primary human foreskin fibroblasts; actives raise or lower the signal;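 for AC50: VCAM-1 protein level quantified by ELISA after 24 h chemical exposure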
Summary of the method: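 Primary human foreskin fibroblasts (hDFCGF system) were dosed with chemical and VCAM-1 was measured by ELISA 24 h later. Bidirectional curve fitting used DMSO as negative control and activity baseline.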

[6] = read-out: Plasminogen activator inhibitor-1 (PAI1), SERPINE1 (gene 5054); assay: BSK_hDFCGF_PAI1: BioMAP Diversity Plus: hDFCGF Assay for Plasminogen activator inhibitor-1 (PAI1) Biomarker Activity (AID 2283066); conditions: primary human foreskin fibroblasts; actives raise or lower the signal
Summary of the method: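 PAI-1 levels in human dermal foreskin fibroblasts were quantified by ELISA 24 h after dosing, with gain or loss analysed against DMSO. Overt cytotoxicity was checked by sulforhodamine B total-protein staining in parallel cultures.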

[7] = read-out: Intercellular Adhesion Molecule 1 (ICAM1), ICAM1 (gene 3383); assay: BSK_KF3CT_ICAM1: BioMAP Diversity Plus: KF3CT Assay for Intercellular Adhesion Molecule 1 (ICAM1) Biomarker Activity (AID 2283067); conditions: primary human keratinocytes with fibroblasts; actives raise or lower the signal
Summary of the method: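 Human keratinocyte plus foreskin fibroblast primary co-culture was exposed to chemical for 24 h. ICAM-1 was then quantified by ELISA, and the data were fit bidirectionally against DMSO as the negative control and baseline.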

[8] = BSK_KF3CT_SRB: Viability Assessment in the BioMAP Diversity Plus: KF3CT Assay (AID 2283069); conditions: primary human keratinocytes with fibroblasts;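 note: fitted for both signal gain and loss against DMSO baseline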
Summary of the method: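 Overt cytotoxicity is assessed as total protein by sulforhodamine B staining in parallel human skin co-cultures at 24 h after dosing. DMSO serves as negative control and baseline.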

[9] = read-out: Interleukin-1 alpha (IL1a), IL1A (gene 3552); assay: BSK_KF3CT_IL1a: BioMAP Diversity Plus: KF3CT Assay for Interleukin-1 alpha (IL1a) Biomarker Activity (AID 2283070); conditions: primary human keratinocytes with fibroblasts; actives raise or lower the signal
Summary of the method: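 Readout is IL-1a level by ELISA, compared bidirectionally with DMSO as baseline. Cells: human keratinocytes co-cultured with foreskin fibroblasts, harvested 24 h post-dose.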

[10] = read-out: TIMP metallopeptidase inhibitor 2 (TIMP2), TIMP2 (gene 7077); assay: BSK_KF3CT_TIMP2: BioMAP Diversity Plus: KF3CT Assay for TIMP metallopeptidase inhibitor 2 (TIMP2) Biomarker Activity (AID 2283071); conditions: primary human keratinocytes with fibroblasts; actives raise or lower the signal
Summary of the method: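 TIMP-2 measured by ELISA at 24 h in human keratinocyte/fibroblast primary co-cultures exposed to chemicals. Both increases and decreases were fitted against DMSO. Parallel cultures were stained with SRB for total protein as an overt-cytotoxicity check.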

[11] = read-out: Transforming growth factor beta 1 (TGFb1), TGFB1 (gene 7040); assay: BSK_KF3CT_TGFb1: BioMAP Diversity Plus: KF3CT Assay for Transforming growth factor beta 1 (TGFb1) Biomarker Activity (AID 2283072); conditions: primary human keratinocytes with fibroblasts; actives raise or lower the signal
Summary of the method: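 ELISA quantifies TGF-b1 at 24 h post-dose in a primary human skin co-culture of keratinocytes and fibroblasts, with gain or loss judged against DMSO. Parallel SRB total-protein staining flags overt cytotoxicity.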

[12] = read-out: C-C motif chemokine 2 (Homo sapiens) (UniProt P13500); assay: BSK_KF3CT_MCP1: BioMAP Diversity Plus: KF3CT Assay for Monocyte Chemoattractant Protein 1 (MCP1/CCL2) Biomarker Activity (AID 2283073); conditions: primary human keratinocytes with fibroblasts; actives raise or lower the signal
Summary of the method: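 Human keratinocyte plus foreskin fibroblast primary co-culture exposed to chemical for 24 h. MCP-1 levels measured by ELISA. Bidirectional curve fitting relative to DMSO negative control as baseline.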

[13] = read-out: Matrix Metallopeptidase 9 (MMP9), MMP9 (gene 4318); assay: BSK_KF3CT_MMP9: BioMAP Diversity Plus: KF3CT Assay for Matrix Metallopeptidase 9 (MMP9) Biomarker Activity (AID 2283074); conditions: primary human keratinocytes with fibroblasts; actives raise or lower the signal;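 for AC50: MMP9 protein level quantified by ELISA in the co-culture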
Summary of the method: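 Values come from bidirectional fitting relative to DMSO of MMP-9 levels, which were measured by ELISA. Measurements were taken 24 h after chemical dosing of a keratinocyte and foreskin fibroblast co-culture.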

[14] = read-out: urokinase plasminogen activator (uPA), PLAU (gene 5328); assay: BSK_KF3CT_uPA: BioMAP Diversity Plus: KF3CT Assay for urokinase plasminogen activator (uPA) Biomarker Activity (AID 2283075); conditions: primary human keratinocytes with fibroblasts; actives raise or lower the signal
Summary of the method: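 Values derive from bidirectional fitting against DMSO controls. Keratinocyte/foreskin fibroblast co-cultures received chemical; 24 h later uPA was detected by ELISA, with SRB total-protein staining in parallel wells for overt cytotoxicity.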

CD40, CD40 (gene 958) = assay: BSK_LPS_CD40: BioMAP Diversity Plus: LPS Assay for CD40 Biomarker Activity (AID 2283076); conditions: primary human HUVEC with PBMC; actives raise or lower the signal
Summary of the method: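 Primary human umbilical vein endothelial cells co-cultured with peripheral blood mononuclear cells, LPS-stimulated, were dosed with chemical and read 24 h later. CD40 levels were measured by ELISA and fitted bidirectionally against DMSO as negative control and baseline.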

[15] = read-out: Interleukin-8 (IL8), CXCL8 (gene 3576); assay: BSK_LPS_IL8: BioMAP Diversity Plus: LPS Assay for Interleukin-8 (IL8) Biomarker Activity (AID 2283078); conditions: primary human HUVEC with PBMC; actives raise or lower the signal
Summary of the method: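 Human umbilical vein endothelial cells co-cultured with PBMC were stimulated with LPS; IL-8 levels were measured by ELISA 24 h after chemical dosing. Activity was fitted bidirectionally against DMSO as negative control and baseline.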

[16] = BSK_LPS_SRB: Viability Assessment in the BioMAP Diversity Plus: LPS Assay (AID 2283079); conditions: primary human HUVEC with PBMC;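 note: total protein by sulforhodamine B absorbance as a cytotoxicity measure; measured one day after compound addition; fitted in both directions against DMSO so loss or gain of signal counts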
Summary of the method: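 Human umbilical vein endothelial cells co-cultured with PBMC (LPS system) were dosed for 24 h. Total protein was stained with 0.1% sulforhodamine B after 10% TCA fixation, read at 560 nm, and fitted bidirectionally against DMSO baseline.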

[17] = read-out: Interferon-gamma inducible Protein 10 (IP10), CXCL10 (gene 3627); assay: BSK_KF3CT_IP10: BioMAP Diversity Plus: KF3CT Assay for Interferon-gamma inducible Protein 10 (IP10) Biomarker Activity (AID 2283068); conditions: primary human keratinocytes with fibroblasts; actives raise or lower the signal
Summary of the method: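 Signal is secreted/surface IP-10 by ELISA in a human primary skin co-culture of keratinocytes and foreskin fibroblasts, taken 24 h post-dosing; DMSO served as negative control.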

[18] = read-out: E-selectin (Homo sapiens) (UniProt P16581); assay: BSK_LPS_Eselectin: BioMAP Diversity Plus: LPS Assay for Eselectin Biomarker Activity (AID 2283077); conditions: primary human HUVEC with PBMC; actives raise or lower the signal
Summary of the method: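 Human umbilical vein endothelial cells co-cultured with peripheral blood mononuclear cells under LPS stimulation; E-selectin measured by ELISA 24 h after chemical dosing. Activity fitted bidirectionally against DMSO as negative control and baseline.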

Measured: AC50

E-selectin (Homo sapiens), sequence (P16581 whole entry, looked up): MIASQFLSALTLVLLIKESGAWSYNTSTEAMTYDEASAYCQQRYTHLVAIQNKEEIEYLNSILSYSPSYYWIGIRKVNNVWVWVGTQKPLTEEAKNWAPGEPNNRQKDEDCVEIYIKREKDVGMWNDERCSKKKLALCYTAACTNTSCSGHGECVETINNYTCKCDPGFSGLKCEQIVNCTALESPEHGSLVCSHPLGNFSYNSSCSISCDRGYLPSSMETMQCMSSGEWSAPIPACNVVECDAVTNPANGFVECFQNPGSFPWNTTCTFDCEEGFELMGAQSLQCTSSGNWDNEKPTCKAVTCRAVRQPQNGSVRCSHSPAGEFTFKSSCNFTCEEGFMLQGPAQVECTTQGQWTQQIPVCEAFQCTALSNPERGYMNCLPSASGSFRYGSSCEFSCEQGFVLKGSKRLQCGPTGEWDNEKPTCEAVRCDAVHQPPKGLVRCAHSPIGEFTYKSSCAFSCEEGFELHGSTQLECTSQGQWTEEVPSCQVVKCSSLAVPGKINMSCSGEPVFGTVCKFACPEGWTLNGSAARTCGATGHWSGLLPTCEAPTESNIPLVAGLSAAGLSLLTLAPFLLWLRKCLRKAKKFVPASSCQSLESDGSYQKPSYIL

Cc1c([N+](=O)[O-])cc2c(c1[N+](=O)[O-])C(C)(C)CC2(C)C
inactive: [2] | [3] | [4] | [5] | [6] | [7] | [8] | [9] | [10] | [12] | [13] | [14] | [15] | [16]
active: [1] 3.02 µM | [11] 3.06 µM | CD40, CD40 (gene 958) 0.807 µM

O=c1ssc(Cl)c1Cl
active: [1] 3.29 µM | [2] 2.71 µM | [3] 2.65 µM | [4] 5.86 µM | [5] 4 µM | [6] 4.05 µM | [7] 5.46 µM | [17] 7.06 µM | [8] 2.83 µM | [9] 3.02 µM | [11] 20 µM | [12] 2.98 µM | [13] 5.92 µM | [14] 5.59 µM | CD40, CD40 (gene 958) 3.38 µM | [18] 6.46 µM | [15] 7.38 µM | [16] 5.34 µM

c1ccc(OP(Oc2ccccc2)Oc2ccccc2)cc1
inactive: [1] | [2] | [3] | [4] | [5] | [6] | [7] | [8] | [9] | [11] | [12] | [13] | [14] | CD40, CD40 (gene 958) | [18] | [15] | [16]

CCOP(=S)(S)OCC
inactive: [1] | [2] | [3] | [4] | [5] | [6] | [7] | [8] | [9] | [11] | [12] | [13] | [14] | CD40, CD40 (gene 958) | [18] | [15] | [16]

c1ccc2c(c1)sc1ccccc12
inactive: [1] | [2] | [3] | [4] | [5] | [6] | [7] | [17] | [8] | [9] | [11] | [12] | [13] | [14] | CD40, CD40 (gene 958) | [18] | [15] | [16]

Nc1ccc2ccccc2c1
inactive: [1] | [2] | [3] | [4] | [5] | [6] | [7] | [17] | [8] | [9] | [11] | [12] | [13] | [14] | CD40, CD40 (gene 958) | [18] | [15] | [16]

CCCCN(CCCC)SN(C)C(=O)Oc1cccc2c1OC(C)(C)C2
inactive: [7] | [17] | [8] | [9] | [11] | [12] | [14]
active: [1] 7.15 µM | [2] 9.64 µM | [3] 12.4 µM | [4] 13.2 µM | [5] 5.54 µM | [6] 8.57 µM | [13] 13.8 µM | CD40, CD40 (gene 958) 20 µM | [15] 30.9 µM | [16] 28.4 µM

CC(C)(C)OOC(C)(C)C
inactive: [1] | [2] | [3] | [4] | [5] | [6] | [7] | [8] | [9] | [11] | [12] | [13] | [14] | CD40, CD40 (gene 958) | [15] | [16]

c1ccc2c(c1)Nc1ccccc1S2
inactive: [2] | [3] | [4] | [7] | [17] | [8] | [9] | [11] | [12] | [13] | [14] | CD40, CD40 (gene 958) | [15] | [16]
active: [1] 9.32 µM | [5] 20 µM | [6] 29.4 µM

c1cc2c3c(cccc3c1)CC2
inactive: [1] | [2] | [3] | [4] | [5] | [6] | [7] | [17] | [8] | [9] | [11] | [12] | [13] | [14] | CD40, CD40 (gene 958) | [18] | [15] | [16]

Cc1ccc(O)cc1C
inactive: [1] | [2] | [3] | [4] | [5] | [6] | [7] | [17] | [8] | [9] | [11] | [12] | [13] | [14] | CD40, CD40 (gene 958) | [18] | [15] | [16]

O=C(O)C(F)(F)OC(F)(F)C(F)(F)OC(F)(F)C(=O)O
inactive: [1] | [2] | [3] | [4] | [5] | [6] | [7] | [8] | [9] | [12] | [13] | [14] | CD40, CD40 (gene 958) | [18] | [15] | [16]

CCCCCCCc1ccc(O)cc1
active: [1] 20 µM | [2] 30 µM | [3] 32.5 µM | [4] 28.5 µM | [5] 20.7 µM | [6] 30.3 µM | [7] 33.3 µM | [17] 29 µM | [8] 30.7 µM | [9] 30.4 µM | [11] 31.7 µM | [12] 29.6 µM | [13] 30.5 µM | CD40, CD40 (gene 958) 30.9 µM | [15] 35.1 µM | [16] 37.2 µM
